Data taken from the supplement of paper PMC11732987, “Enantioselective OTUD7B fragment discovery through chemoproteomics screening and high-throughput optimisation” (Communications Chemistry, 2025).

How the values were obtained:
Experiment in all cases: log2 ratio of Biotin-Ahx-Ub-VS probe labelling (fragment/DMSO); higher = less target engagement (more negative = stronger competition), active = hit call of the paper (q ≤ 0.05, log2 ratio ≤ -1)
Settings in all cases: compound concentration: 200 uM; treatment time: 3 h
[1] = molecular target: USP34 (UniProt Q70CQ2)
Chain of USP34 (Q70CQ2 whole entry, the tested form may be a part): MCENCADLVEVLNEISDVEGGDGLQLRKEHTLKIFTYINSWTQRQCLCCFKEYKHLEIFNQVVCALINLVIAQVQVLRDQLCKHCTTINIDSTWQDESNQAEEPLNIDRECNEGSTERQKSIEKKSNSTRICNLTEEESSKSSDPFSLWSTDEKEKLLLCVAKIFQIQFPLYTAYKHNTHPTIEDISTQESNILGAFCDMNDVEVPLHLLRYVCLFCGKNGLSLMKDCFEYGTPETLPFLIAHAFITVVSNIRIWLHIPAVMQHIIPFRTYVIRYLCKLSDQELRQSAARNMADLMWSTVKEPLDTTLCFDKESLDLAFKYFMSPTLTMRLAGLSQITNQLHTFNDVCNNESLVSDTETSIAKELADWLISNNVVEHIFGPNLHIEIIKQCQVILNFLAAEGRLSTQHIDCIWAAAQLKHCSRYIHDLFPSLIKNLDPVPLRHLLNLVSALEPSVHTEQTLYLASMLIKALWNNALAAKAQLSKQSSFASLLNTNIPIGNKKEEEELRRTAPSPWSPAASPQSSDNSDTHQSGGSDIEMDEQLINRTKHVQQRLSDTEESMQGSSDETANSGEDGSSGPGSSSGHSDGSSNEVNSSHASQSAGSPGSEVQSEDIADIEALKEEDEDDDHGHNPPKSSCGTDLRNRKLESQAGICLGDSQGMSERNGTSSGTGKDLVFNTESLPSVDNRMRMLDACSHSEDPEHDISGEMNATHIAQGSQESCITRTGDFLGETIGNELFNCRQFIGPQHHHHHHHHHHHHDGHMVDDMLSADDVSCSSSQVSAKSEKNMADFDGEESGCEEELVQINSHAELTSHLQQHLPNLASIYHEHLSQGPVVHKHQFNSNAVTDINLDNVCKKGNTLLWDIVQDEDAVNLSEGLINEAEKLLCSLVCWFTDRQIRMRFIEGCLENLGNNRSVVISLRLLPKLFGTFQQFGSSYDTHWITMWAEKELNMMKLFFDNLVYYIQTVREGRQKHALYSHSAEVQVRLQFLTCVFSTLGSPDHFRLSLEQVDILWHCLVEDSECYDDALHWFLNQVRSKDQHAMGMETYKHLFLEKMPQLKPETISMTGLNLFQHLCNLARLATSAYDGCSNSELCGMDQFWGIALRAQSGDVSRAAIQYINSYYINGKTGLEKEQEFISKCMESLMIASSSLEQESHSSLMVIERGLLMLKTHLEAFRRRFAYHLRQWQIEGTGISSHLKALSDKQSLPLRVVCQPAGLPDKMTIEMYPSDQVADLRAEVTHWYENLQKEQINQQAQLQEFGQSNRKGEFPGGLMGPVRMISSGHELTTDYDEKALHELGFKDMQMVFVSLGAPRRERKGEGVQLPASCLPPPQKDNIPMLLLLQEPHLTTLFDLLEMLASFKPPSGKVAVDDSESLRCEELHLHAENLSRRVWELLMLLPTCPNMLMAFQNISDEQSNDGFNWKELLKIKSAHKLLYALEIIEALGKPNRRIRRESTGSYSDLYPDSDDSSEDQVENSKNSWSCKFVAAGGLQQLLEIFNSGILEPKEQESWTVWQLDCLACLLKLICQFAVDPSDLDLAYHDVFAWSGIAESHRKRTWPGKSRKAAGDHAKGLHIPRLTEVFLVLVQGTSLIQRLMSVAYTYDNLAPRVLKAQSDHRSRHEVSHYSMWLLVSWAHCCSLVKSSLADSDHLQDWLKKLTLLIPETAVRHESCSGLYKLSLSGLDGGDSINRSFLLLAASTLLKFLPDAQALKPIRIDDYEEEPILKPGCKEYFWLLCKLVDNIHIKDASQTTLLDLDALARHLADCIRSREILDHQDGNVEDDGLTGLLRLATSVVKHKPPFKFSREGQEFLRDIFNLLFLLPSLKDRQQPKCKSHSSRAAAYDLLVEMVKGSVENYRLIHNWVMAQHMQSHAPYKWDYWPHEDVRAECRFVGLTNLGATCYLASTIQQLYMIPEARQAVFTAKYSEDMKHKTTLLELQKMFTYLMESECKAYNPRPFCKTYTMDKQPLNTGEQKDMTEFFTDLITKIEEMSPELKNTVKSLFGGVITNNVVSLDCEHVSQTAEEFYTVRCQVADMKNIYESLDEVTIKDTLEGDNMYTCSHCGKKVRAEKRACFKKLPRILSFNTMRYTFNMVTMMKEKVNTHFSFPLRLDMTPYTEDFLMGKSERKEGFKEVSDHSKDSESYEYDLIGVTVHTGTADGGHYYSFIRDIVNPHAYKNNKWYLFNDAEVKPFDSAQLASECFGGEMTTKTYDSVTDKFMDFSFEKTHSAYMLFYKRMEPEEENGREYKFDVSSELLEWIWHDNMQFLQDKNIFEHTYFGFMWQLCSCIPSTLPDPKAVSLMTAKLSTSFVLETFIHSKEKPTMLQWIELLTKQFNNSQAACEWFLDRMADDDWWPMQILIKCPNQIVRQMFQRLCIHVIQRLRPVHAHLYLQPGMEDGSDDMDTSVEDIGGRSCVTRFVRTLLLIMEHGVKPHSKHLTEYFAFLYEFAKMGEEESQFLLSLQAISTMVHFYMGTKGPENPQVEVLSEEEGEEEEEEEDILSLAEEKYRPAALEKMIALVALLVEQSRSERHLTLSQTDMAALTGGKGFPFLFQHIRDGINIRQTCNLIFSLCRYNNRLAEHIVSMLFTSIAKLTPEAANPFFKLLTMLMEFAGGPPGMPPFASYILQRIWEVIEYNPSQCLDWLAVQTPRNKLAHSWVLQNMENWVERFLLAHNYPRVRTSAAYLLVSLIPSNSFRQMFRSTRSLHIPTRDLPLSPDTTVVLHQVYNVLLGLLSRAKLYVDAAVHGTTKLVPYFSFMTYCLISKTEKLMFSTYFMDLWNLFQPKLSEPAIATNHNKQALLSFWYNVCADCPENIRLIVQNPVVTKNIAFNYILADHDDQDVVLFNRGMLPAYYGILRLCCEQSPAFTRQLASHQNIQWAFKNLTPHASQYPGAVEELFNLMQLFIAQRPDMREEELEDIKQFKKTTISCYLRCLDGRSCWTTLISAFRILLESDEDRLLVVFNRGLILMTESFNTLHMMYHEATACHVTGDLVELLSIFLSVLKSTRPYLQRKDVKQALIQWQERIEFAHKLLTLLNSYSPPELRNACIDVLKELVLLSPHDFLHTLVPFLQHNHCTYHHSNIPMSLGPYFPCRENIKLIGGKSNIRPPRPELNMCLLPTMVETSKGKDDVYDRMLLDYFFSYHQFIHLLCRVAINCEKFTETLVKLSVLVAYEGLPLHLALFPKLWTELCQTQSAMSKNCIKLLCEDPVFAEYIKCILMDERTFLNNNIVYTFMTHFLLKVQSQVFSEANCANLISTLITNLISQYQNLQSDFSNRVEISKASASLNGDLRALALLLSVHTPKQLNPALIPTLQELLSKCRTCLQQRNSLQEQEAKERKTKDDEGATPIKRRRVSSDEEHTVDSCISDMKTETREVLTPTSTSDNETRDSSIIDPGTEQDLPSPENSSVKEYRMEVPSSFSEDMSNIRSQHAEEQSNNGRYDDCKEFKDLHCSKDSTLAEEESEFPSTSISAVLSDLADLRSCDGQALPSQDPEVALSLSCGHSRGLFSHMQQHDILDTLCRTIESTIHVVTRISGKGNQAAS
Summary of the method: (§1)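 Global-median-normalised Spectronaut label-free quantities were compared by unpaired t-test, and values are average log2 ratios of fragment over vehicle. Only proteins with ≥2 unique peptides were used. HEK293T lysate (495 µg per sample) was treated in triplicate with fragment at 200 µM or vehicle for 3 h and then with Biotin-Ahx-Ub-VS at 0.5 µM final for 1 h. Labelled DUBs were then NeutrAvidin-enriched, digested with LysC and trypsin, and run by diaPASEF LC-MS/MS.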

[2] = molecular target: T1, USP36 (UniProt Q9P275)
T1 sequence (whole entry): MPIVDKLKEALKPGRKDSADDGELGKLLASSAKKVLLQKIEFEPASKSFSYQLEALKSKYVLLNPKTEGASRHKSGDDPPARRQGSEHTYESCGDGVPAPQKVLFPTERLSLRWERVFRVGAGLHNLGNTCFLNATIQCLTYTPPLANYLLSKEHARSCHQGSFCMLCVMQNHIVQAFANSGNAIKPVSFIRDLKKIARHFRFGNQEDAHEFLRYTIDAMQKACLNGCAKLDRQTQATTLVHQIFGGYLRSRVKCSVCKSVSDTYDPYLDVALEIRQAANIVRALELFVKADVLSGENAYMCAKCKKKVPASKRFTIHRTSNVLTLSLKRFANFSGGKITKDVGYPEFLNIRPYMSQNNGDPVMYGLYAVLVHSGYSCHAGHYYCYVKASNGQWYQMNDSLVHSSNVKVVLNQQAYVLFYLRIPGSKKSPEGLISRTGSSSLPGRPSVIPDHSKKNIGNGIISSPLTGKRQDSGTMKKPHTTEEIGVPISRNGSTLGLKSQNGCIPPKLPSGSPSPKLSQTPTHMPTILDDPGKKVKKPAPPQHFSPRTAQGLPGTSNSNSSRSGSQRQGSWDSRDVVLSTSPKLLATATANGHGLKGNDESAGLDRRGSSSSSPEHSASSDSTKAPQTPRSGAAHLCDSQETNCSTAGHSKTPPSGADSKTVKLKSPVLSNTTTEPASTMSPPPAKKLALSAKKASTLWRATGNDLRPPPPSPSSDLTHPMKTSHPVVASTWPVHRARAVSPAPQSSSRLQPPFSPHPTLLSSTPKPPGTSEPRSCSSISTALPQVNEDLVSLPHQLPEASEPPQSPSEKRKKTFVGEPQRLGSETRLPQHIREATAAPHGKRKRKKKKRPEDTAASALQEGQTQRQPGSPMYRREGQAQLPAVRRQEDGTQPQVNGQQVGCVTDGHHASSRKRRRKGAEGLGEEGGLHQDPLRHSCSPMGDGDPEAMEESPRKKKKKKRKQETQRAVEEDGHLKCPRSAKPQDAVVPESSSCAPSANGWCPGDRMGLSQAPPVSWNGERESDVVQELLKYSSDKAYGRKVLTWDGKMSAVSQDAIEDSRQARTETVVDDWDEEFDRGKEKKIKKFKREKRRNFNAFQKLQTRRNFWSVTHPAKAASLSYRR
Summary of the method: as §1

[3] = molecular target: T2, USP38 (UniProt Q8NB14)
T2 sequence (whole entry): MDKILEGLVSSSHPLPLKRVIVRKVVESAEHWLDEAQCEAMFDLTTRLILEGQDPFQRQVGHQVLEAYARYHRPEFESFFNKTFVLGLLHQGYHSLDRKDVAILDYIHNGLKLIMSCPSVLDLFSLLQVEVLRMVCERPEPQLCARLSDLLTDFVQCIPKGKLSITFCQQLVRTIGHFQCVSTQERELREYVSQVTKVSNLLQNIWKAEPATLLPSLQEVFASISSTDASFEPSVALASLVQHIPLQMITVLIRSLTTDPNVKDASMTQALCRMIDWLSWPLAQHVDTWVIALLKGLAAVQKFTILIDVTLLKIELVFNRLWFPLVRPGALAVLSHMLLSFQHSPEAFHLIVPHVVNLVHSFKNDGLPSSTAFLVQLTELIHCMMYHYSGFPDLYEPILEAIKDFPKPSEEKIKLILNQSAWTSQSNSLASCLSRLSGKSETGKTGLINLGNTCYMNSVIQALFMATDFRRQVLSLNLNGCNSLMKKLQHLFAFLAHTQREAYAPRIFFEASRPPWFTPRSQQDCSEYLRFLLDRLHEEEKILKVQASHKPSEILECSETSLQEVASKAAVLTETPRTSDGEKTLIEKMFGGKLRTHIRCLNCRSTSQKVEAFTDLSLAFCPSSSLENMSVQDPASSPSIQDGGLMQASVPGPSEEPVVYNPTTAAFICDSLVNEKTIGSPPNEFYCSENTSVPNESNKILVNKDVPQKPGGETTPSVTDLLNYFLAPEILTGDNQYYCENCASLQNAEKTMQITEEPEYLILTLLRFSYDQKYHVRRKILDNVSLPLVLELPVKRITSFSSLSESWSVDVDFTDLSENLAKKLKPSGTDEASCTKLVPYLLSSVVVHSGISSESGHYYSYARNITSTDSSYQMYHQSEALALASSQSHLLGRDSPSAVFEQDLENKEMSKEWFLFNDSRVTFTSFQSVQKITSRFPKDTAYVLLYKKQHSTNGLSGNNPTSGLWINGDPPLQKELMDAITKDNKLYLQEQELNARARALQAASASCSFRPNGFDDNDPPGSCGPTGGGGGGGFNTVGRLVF
Summary of the method: as §1

[4] = molecular target: T3, USP39 (UniProt Q53GS9)
T3 sequence (whole entry): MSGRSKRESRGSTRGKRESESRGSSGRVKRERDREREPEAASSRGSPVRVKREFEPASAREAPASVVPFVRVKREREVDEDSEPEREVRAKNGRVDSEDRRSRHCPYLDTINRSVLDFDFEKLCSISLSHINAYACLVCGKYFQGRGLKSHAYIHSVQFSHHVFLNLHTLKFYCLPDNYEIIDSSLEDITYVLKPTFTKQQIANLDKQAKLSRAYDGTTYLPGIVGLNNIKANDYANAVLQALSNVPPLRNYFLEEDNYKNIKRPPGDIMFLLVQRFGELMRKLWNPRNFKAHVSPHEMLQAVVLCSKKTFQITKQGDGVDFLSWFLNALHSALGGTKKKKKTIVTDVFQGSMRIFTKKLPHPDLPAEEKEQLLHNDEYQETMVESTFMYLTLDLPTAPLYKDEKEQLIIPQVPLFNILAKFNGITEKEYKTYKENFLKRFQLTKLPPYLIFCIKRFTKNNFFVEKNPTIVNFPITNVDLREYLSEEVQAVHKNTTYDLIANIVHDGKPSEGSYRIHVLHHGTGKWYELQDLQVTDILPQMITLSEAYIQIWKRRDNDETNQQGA
Summary of the method: as §1

[5] = molecular target: T4, USP4 (UniProt Q13107)
T4 sequence (whole entry): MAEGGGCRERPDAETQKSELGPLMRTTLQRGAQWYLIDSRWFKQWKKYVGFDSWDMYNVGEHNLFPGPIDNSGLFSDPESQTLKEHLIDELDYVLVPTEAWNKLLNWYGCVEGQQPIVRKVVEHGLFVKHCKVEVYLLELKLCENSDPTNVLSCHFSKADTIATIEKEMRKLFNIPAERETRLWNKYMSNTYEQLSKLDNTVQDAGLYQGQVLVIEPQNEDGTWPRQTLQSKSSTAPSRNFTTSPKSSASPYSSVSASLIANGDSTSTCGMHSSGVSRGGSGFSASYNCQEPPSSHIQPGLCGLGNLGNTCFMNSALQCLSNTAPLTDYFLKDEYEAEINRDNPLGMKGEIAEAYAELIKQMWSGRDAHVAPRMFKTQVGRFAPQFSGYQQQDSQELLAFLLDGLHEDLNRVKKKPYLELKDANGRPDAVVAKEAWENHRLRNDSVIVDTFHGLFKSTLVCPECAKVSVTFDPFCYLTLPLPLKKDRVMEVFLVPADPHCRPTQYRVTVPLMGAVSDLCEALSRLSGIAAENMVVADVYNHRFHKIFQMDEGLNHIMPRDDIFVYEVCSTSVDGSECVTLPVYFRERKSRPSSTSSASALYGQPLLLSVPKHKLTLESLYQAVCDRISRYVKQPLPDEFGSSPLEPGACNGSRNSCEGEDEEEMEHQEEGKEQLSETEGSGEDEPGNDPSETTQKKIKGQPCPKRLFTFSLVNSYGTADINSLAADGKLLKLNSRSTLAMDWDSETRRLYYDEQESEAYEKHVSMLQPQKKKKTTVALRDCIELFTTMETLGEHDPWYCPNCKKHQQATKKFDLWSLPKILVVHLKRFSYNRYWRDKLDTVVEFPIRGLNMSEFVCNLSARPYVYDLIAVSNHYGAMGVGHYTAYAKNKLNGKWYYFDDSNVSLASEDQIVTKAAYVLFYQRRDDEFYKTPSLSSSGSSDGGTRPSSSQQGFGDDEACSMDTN
Summary of the method: as §1

Measured: log2 ratio of Biotin-Ahx-Ub-VS probe labelling

Cl.O=C(CCl)N1CC(c2ccc(Br)cn2)C1
inactive: [1] -0.16 | [2] -0.222 | [3] -0.0763 | [4] -0.11 | [5] -0.285
